# From ChEMBL document CHEMBL1961873, “Compounds: GSK PKIS; Assays: Nanosyn kinase panel” (2012)
# Columns and labels:
# [1] = test system: Proto-oncogene tyrosine-protein kinase receptor Ret (Homo sapiens), P07949 [Y791F]; settings: at 1 µM
# [2] = biological target: Macrophage-stimulating protein receptor (Homo sapiens) (UniProt Q04912); settings: at 0.1 µM
# [3] = biological target: Macrophage-stimulating protein receptor (Homo sapiens) (UniProt Q04912); settings: at 1 µM
# [4] = biological target: Proto-oncogene tyrosine-protein kinase ROS (Homo sapiens) (UniProt P08922); settings: at 0.1 µM
# [5] = biological target: Proto-oncogene tyrosine-protein kinase ROS (Homo sapiens) (UniProt P08922); settings: at 1 µM
# [6] = biological target: Proto-oncogene tyrosine-protein kinase Src (Homo sapiens) (UniProt P12931); settings: at 0.1 µM
# [7] = biological target: Proto-oncogene tyrosine-protein kinase Src (Homo sapiens) (UniProt P12931); settings: at 1 µM
# [8] = biological target: Tyrosine-protein kinase Srms (Homo sapiens) (UniProt Q9H3Y6); settings: at 0.1 µM
# [9] = biological target: Tyrosine-protein kinase Srms (Homo sapiens) (UniProt Q9H3Y6); settings: at 1 µM
# [10] = biological target: Tyrosine-protein kinase SYK (Homo sapiens) (UniProt P43405); settings: at 0.1 µM;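 note: reported percentages are mean inhibition values for SYK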
# Macrophage-stimulating protein receptor (Homo sapiens), sequence (Q04912 25-304 limits assumed): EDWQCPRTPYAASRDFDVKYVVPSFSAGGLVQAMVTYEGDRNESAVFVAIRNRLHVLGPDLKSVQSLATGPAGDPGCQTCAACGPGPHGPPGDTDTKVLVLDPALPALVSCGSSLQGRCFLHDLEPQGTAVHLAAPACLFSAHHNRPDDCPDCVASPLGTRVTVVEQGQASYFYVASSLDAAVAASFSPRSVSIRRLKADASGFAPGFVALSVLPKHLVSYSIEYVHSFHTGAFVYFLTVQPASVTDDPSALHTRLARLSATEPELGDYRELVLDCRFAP
# Macrophage-stimulating protein receptor (Homo sapiens), sequence (Q04912 310-1400 limits assumed): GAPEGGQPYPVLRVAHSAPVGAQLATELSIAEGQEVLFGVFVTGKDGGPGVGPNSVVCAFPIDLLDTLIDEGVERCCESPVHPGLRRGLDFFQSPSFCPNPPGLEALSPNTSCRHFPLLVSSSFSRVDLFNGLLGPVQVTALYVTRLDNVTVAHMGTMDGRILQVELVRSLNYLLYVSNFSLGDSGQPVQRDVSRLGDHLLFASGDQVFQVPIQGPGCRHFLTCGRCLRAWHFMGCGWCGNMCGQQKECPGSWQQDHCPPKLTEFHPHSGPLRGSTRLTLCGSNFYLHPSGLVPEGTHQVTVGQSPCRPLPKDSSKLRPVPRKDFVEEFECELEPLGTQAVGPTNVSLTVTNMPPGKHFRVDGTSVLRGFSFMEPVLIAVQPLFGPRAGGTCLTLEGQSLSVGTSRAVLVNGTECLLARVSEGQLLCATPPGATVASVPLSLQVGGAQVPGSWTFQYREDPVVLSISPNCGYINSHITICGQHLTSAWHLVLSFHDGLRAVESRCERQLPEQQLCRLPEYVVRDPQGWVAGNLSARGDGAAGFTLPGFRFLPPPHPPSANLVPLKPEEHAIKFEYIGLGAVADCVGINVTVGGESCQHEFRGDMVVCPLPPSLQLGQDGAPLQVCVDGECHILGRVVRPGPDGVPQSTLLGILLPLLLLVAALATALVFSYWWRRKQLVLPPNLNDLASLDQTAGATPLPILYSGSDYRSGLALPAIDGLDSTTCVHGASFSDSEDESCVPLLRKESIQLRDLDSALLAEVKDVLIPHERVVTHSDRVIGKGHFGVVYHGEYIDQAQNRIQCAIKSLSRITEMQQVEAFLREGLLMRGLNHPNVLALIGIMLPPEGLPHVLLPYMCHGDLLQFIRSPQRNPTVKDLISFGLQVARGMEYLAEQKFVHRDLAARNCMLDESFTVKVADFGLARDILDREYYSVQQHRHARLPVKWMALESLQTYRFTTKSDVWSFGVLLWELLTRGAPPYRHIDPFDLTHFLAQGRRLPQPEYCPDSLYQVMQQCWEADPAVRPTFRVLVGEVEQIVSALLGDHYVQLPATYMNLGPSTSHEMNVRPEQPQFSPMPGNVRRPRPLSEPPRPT
# Proto-oncogene tyrosine-protein kinase Src (Homo sapiens), sequence (P12931 2-536 limits assumed): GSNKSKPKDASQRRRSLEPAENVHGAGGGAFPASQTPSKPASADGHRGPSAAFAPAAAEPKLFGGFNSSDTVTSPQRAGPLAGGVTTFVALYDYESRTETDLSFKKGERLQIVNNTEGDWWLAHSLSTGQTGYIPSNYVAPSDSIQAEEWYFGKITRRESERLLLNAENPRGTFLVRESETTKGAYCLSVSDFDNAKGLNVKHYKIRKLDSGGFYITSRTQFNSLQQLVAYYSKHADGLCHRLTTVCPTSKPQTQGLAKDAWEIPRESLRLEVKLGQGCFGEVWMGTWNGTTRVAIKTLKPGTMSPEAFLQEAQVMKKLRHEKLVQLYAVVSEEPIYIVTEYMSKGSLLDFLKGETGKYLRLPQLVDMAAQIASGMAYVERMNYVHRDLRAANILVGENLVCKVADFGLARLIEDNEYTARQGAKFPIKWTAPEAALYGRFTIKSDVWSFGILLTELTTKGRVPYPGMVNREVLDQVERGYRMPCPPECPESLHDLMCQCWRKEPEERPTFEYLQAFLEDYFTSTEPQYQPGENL
# Tyrosine-protein kinase Srms (Homo sapiens), sequence (Q9H3Y6 whole entry): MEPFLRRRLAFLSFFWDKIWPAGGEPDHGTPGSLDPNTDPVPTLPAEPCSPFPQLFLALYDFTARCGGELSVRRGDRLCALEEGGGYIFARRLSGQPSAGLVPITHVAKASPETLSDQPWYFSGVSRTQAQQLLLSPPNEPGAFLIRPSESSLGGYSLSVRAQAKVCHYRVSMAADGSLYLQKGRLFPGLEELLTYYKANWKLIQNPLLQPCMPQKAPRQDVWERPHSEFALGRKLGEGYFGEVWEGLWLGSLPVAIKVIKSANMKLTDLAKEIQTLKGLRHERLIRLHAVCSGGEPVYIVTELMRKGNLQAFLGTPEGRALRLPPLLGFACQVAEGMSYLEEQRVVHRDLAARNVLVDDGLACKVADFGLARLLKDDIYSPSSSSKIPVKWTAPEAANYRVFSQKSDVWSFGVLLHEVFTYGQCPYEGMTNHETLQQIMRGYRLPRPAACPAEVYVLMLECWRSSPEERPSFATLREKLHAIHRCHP
# Proto-oncogene tyrosine-protein kinase receptor Ret (Homo sapiens), P07949 [Y791F], sequence (P07949 whole entry Y791F): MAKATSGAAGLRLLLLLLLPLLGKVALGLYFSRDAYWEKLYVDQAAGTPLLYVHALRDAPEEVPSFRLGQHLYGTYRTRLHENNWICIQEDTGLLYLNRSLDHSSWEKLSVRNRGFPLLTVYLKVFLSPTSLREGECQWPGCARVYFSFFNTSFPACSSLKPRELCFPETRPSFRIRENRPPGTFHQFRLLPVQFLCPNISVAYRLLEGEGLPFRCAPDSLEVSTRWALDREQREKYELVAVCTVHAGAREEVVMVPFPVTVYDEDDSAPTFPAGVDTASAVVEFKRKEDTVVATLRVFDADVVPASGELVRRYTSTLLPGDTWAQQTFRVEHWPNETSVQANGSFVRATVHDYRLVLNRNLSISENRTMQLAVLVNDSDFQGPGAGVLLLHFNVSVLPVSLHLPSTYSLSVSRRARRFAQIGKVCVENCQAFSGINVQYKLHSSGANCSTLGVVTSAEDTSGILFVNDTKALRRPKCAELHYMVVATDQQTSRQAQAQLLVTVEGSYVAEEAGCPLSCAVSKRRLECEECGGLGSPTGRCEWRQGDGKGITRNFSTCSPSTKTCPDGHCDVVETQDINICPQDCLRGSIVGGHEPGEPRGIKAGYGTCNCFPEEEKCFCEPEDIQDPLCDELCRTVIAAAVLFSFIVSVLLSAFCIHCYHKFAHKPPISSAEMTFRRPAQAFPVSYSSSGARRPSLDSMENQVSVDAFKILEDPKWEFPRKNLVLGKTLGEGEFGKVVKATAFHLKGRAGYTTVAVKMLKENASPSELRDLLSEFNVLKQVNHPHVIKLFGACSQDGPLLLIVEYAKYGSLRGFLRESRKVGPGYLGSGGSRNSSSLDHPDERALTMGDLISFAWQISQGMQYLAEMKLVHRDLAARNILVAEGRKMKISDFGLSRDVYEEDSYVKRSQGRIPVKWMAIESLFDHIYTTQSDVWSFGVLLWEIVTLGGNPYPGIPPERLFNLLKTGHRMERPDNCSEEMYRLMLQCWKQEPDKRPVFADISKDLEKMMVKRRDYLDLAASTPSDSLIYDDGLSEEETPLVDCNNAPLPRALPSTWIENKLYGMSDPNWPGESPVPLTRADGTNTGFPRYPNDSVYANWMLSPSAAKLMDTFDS
SMILES,inhibition [1] [%],inhibition [2] [%],inhibition [3] [%],inhibition [4] [%],inhibition [5] [%],inhibition [6] [%],inhibition [7] [%],inhibition [8] [%],inhibition [9] [%],inhibition [10] [%]
CN(c1ccc(NC(=O)NCCN2CCOCC2)cc1)c1ccnc(Nc2ccc(CS(C)(=O)=O)cc2)n1,73.6,4.51,15.6,9.47,43.5,4.5,18.4,-1.89,1.22,-3.19
N#Cc1cccc(Nc2ncc(-c3ccccc3)o2)c1,10.8,-0.08,-1.06,2.33,3.19,6.64,19.9,2.21,2.55,1.05
Fc1ccc(Nc2nccc(-c3c(-c4ccc(C(F)(F)F)cc4)nn4ncccc34)n2)cc1F,4.13,-2.05,4.5,6.56,8.15,-0.44,6.45,0.3,-1.61,-5.43
O=C(O[C@H]1CN[C@H](C#Cc2cc3ncnc(Nc4ccc5c(ccn5Cc5cc(F)ccc5F)c4)c3s2)C1)N1CCOCC1,19.6,-0.04,7.89,5.19,6.27,0.52,8.86,-2.61,-3.38,-0.55
CN1CCC(n2cnc(-c3ccc(F)cc3)c2-c2ccnc(NCCO)n2)CC1,15.2,-0.99,-1.06,6.65,2.72,2.31,7.94,-0.64,-0.42,-2.08
COC(=O)Nc1nc2ccc(Oc3ccc(NC(=O)Nc4cc(C(F)(F)F)ccc4F)cc3)cc2s1,83.2,1.92,1.28,1.61,7.35,0.46,26.9,0.28,-0.86,0.09
CCCNc1cccc(-n2ncc3c(N/N=C/c4ccncc4)ncnc32)c1,65.2,11.7,57.9,6.09,33.4,19.5,81.8,4.26,7.86,3.8
CCOc1ccc2c(-c3ccnc(Nc4cc(OC)cc(C(F)(F)F)c4)n3)cnn2n1,5.26,8,7.47,4.18,20.7,-3.54,16.3,2.39,4.4,-3.45
COc1cc(Nc2ncc(-c3ccccc3)o2)cc(OC)c1,13.2,4.66,-0.05,3.98,11.9,14.9,49.7,2.58,3.5,-2.45
Cc1c2ccc(N(C)c3ccnc(Nc4cccc(S(N)(=O)=O)c4)n3)cc2nn1C,80.3,2.6,9.61,38.7,78.1,40.5,82.8,1.27,17.6,-4.22
COc1ccc(Nc2ncc(-c3ccccc3)o2)cc1OC,27.2,-0.4,5.46,7.2,24.5,12.2,54,0.67,2.69,4.52
CCn1c(-c2nonc2N)nc2cncc(C(=O)NCCNC)c21,12.2,1.51,1.07,3.34,14,8.77,6.62,-2.48,-2.36,-1.48
CNC(=O)c1ncccc1Nc1nc(Nc2cc3c(cc2OC)CCCN3C(=O)CN(C)C)nc2[nH]ccc12,27.1,-2.25,6.45,83.4,87.7,0.68,8.9,0.09,-0.71,-1.3
Cc1cc(O)cc(C)c1/C=C/c1cncc(C(N)=O)c1,8.63,1.41,4.46,4.48,6.31,5.55,54.2,5.08,31.6,-0.5
CC1(C)CC(n2cnc(-c3ccc(F)cc3)c2-c2ccnc(N)n2)CC(C)(C)N1,1.67,2.97,5.62,5.01,7.73,-1.43,5.26,0.52,-1.76,-1.03
Cc1nnc(-c2cccc(-c3ccc(C(=O)NCC4CC4)cc3)c2)o1,14.4,3.19,8.29,5.45,6.04,12.5,10.2,-2.52,2.96,-3.49
CS(=O)(=O)Nc1ccc(-c2ccc3c(NC(=O)C4CC4)n[nH]c3c2)cc1,6.93,1.04,7.91,11.3,11.7,-4.32,8.03,-0.44,0.5,-4.62
N#Cc1ccc2c(-c3ccnc(NC4CC4)n3)c(-c3ccc(F)cc3)nn2c1,10.8,2.34,0.41,1.21,1.91,2.91,3.58,0.49,-0.99,0.61
NS(=O)(=O)c1ccc(N/N=C2\C(=O)Nc3cccc(CCc4ccncc4)c32)cc1,29.1,-0.73,5.76,3,9.09,3.83,9.5,1.9,1.2,0.03
Cn1c(-c2nonc2N)nc2cnccc21,7.82,5.57,-0.92,2.77,3.73,-0.58,6.9,0.1,4.56,-1.4

SMILES,inhibition [1] [%],inhibition [2] [%],inhibition [3] [%],inhibition [4] [%],inhibition [5] [%],inhibition [6] [%],inhibition [7] [%],inhibition [8] [%],inhibition [9] [%],inhibition [10] [%]
NS(=O)(=O)c1cccc(N/C=C2\C(=O)Nc3ccccc32)c1,34.3,-4.07,7.57,5.69,9.87,1.93,12.9,-0.1,-1.56,-6.93
OCCCNc1nccc(-c2c(-c3ccc(F)cc3)nn3cc(C(F)(F)F)ccc23)n1,6.1,0.58,1.65,4.09,6.03,5.06,8.49,-0.48,-0.71,5.03
CS(=O)(=O)CCNCc1ccc(-c2ccc3ncnc(Nc4ccc(OCc5ccccc5)cc4)c3c2)o1,9.58,2.59,3.8,1.11,8.89,9.13,12.5,-0.68,2.59,1.7
COc1cc2c(cc1Nc1nc(Nc3cccc(F)c3C(N)=O)c3cc[nH]c3n1)N(C(=O)CN1CCN(C(C)C)CC1)CC2,6.08,-1.39,-1.15,31.6,73.7,4.53,11.8,-1.09,0.82,3.25
CC1=C(C(=O)Nc2ccc3[nH]ncc3c2)C(c2ccc(F)cc2)N=C(c2ccc(C(F)(F)F)nc2)N1 (stereo not given),43,7.5,5.38,4.98,14.9,-1.49,9.03,1.74,1.21,3.11
CNC(=O)c1cncc(/C=C/c2ccccc2C)c1,12.3,1.43,5.25,4.35,5.86,8.47,13.7,1.18,0.97,-0.75
COc1ccc2ncn(-c3cc(O[C@H](C)c4ccccc4C(F)(F)F)c(C(N)=O)s3)c2c1,4.51,-2.2,0.45,2.67,3.29,-2.12,-0.06,3.94,1.04,-1.01
O=C(Nc1n[nH]c2nnc(-c3cccnc3)cc12)C1CC1,3.64,-2.07,-3.95,-0.02,1.38,0.98,2.5,2.39,0.54,1.35
COc1c(C(N)=O)cc(-c2ccc(Cl)cc2)cc1-c1ccc(S(N)(=O)=O)cc1,7.43,6.88,6.97,12.2,14.6,10.9,14.6,-1.8,-2.15,1.78
CC(C)c1ccc(-c2cc(-c3c[nH]nc3-c3ccccn3)ccn2)cc1,4.31,-5.99,3.62,2.06,1.81,1.53,0.23,0.28,-0.57,2.53
O=C1Nc2ccccc2/C1=C1\CCc2cc(O)ccc21,64.6,5.94,2.23,10.8,18.6,-0.52,15.2,-1.04,-4.06,-8.61
CN(C)CCNC(=O)Nc1ccc(N(C)c2ccnc(Nc3ccc(CS(C)(=O)=O)cc3)n2)cc1,23.3,3.87,7.76,15.3,78,4.55,14.4,-2.02,-0.56,-4.06
NS(=O)(=O)c1ccc(N/N=C2\C(=O)Nc3ccc(C(=O)NCc4ccncc4)cc32)cc1,51.9,1.31,7.54,3.91,4.83,2.77,29.2,0.62,1.01,-2.4
Cc1cc(O)cc(C)c1/C=C/c1cncc(C(=O)OC(C)(C)C)c1,12.1,8.51,8.66,6.94,10.4,14.1,58.6,10.2,43.4,-0.49
CCS(=O)(=O)c1ccc(OC)c(Nc2ncc(-c3cccc(C(C)=O)c3)o2)c1,39.2,-2.76,3.79,3.34,16.5,16.3,70.7,0.94,17.7,-5.14
c1ccc(-c2n[nH]cc2-c2ccnc(-c3ccc(OCCn4ccnc4)cc3)c2)nc1,19.1,3.8,3.01,3.08,10.7,-2.63,8.69,0.16,3.94,-0.7
CS(=O)(=O)Nc1ccc(-c2cc(-c3ccccc3)cc(C(N)=O)c2N)cc1,3.96,-0.02,-1.34,4.8,6.51,2.73,4.51,-2.19,-2.04,-0.83
CC1=C(C(=O)Nc2ccc3[nH]nc(C)c3c2)C(c2ccc(C(F)(F)F)cc2)CC(=O)N1 (stereo not given),38.1,5.1,23.9,4.15,17.6,1.6,22.7,0.76,-1.98,-4.6
COc1ccc(-c2nn3ncccc3c2-c2ccnc(Nc3ccc(F)c(F)c3)n2)cc1,19.1,1.18,2.96,6.57,9.74,3.58,19.4,-2.81,1.37,-2.45
